# Data published in PubChem BioAssay (EPA / NIEHS).
# Inconclusive results are not listed. Calls of active or inactive are those of the source. How the source made its calls: active means hit-call score of the fitted dose curve at least 0.9, where 1 is the maximum; inconclusive means response in the unintended direction; inactive means score below 0.9.
# Experiment: ACEA_ER_80hr: ACEA Biosciences xCELLigence Real-Time Cell Analysis on Estrogen Receptor Agonism for Proliferation (AID 2282667)
# Conditions: T47D proliferation, impedance (xCELLigence), 80 h
# In short: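 Impedance readout (RT-CES) of T47D proliferation at 80 h post-dose; gain of signal vs DMSO baseline. Compounds: 8 conc, 1:4 serial, top 100 uM final, ≤0.5% DMSO; biological duplicate.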
SMILES,outcome,AC50
CC1(C)CC(=O)CC(C)(C)N1,inactive,–
CCCCOCCOCCO,inactive,–
Cc1cccc(O)c1,inactive,–
CCCCCCCOC(C)=O,inactive,–
CC(=O)OCC=C(C)CCC=C(C)CCC=C(C)C,inactive,–
CCCC[N+](C)(CCCC)CCCC,inactive,–
C=C(C)C(=O)OCCC(F)(F)C(F)(F)C(F)(F)C(F)(F)C(F)(F)C(F)(F)C(F)(F)C(F)(F)F,inactive,–
CC(=O)CCC=C(C)CCC=C(C)C,inactive,–
CC(C)COC(=O)c1ccccc1O,inactive,–
CC1=CCC(=C(C)C)CC1,inactive,–
O=C(O)C1=NN(c2ccc(S(=O)(=O)O)cc2)C(=O)C1,inactive,–
CCC(=O)OCC=Cc1ccccc1,–,10.5 µM (active)
CC(C)(O)CCc1ccccc1,inactive,–
C=COCC1CCC(COC=C)CC1 (configuration not stated),inactive,–
CCCCCCCCOC(C)=O,inactive,–
N#CCCNCCC#N,–,0.274 µM (active)
CC(C)(C)c1ccc(S)cc1,inactive,–
COc1ccccc1NC(=O)CC(C)=O,–,10.3 µM (active)
CC(C)OB(OC(C)C)OC(C)C,inactive,–

SMILES,outcome,AC50
CCc1cccc(O)c1,inactive,–
NC(=O)NC(N)=O,inactive,–
O=C(O)c1cccc(Cl)n1,inactive,–
C=CCS(=O)(=O)O,inactive,–
CC(=O)CCC(=O)O,inactive,–
CC=CC(=O)C1=C(C)C=CCC1(C)C,inactive,–
COc1ccccc1O,inactive,–
CC1=C(C=O)C(C)(C)CCC1,–,3.65 µM (active)
CCCCN(CCCC)CCCCCCN(CCCC)CCCC,inactive,–
CCCCOCC(C)OCC(C)O (configuration not stated),inactive,–
C=CC(C)(CCC=C(C)C)OC(=O)CC (configuration not stated),inactive,–
CCCCCCCCCOS(=O)(=O)O,inactive,–
CC(=O)c1ccc(C)cc1,inactive,–
C=C1CC/C=C(\C)CC[C@@H]2[C@@H]1CC2(C)C,inactive,–
O=C(O)CS,inactive,–
CCO[Si](CC)(OCC)OCC,inactive,–
C=C1CC[C@H]2O[C@]2(C)CC[C@@H]2[C@@H]1CC2(C)C,inactive,–
O=S1(=O)CC(Cl)(Cl)C(Cl)(Cl)C1,inactive,–
